# Experimental data reported in the supplement of paper PMC8728848.
# Only a selection was taken, and the strongest signals are over-represented in it overall.
# B1: AT5G24760(45) (Arabidopsis thaliana), Q8LEB2 (protein)
# chain: MSASSSSFEQPQVITCNAAVAWRAGEPLVMEEVEVSPPQPLEIRIKVVCTSLCRSDLSAWESQSLLPRIFGHEAAGIVESIGEGVTEFEKGDHVLAVFTGECGSCRHCISGKSNMCQVLGMERKGLMHSDQKTRFSIKGKPVYHYCAVSSFSEYTVVHSGCAVKVDPLAPLHKICLLSCGVAAGLGAAWNVADVQKGSSVVIFGLGTVGLSVAQGAKLRGAAQILGVDINPAKAEQAKTFGVTDFINSNDLSEPIPQVIKRMTGGGADFSFECVGDTGIATTALQSCSDGWGMTVTLGVPKAKPEVSAHYGLFLSGKSLKGTLFGGWKPKSDLPSLIDKYMNKEIMIDEFITHNLSFDEINKAFVLMREGKCLRCVLHMPK
# Key:
# Assay in all cases: glycan array binding signal (z-score within array); higher = stronger binding
# Details in all cases: glycan notation: IUPAC condensed, linker removed
# [1] = target: Fuc(a1-2)Gal(b1-3)GalNAc(b1-3)Gal(a1-4)Gal(b1-4)Glc
# Method in brief: (§1)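 Glycan array data came from 3228 arrays in the Consortium for Functional Glycomics database, and only arrays with an available protein sequence were kept. Glycan names were put into IUPAC-condensed notation, and columns mapping to the same glycan were averaged. The binding signal is a within-array Z-score, averaged across arrays of one protein sequence run at different concentrations or buffers and across linkers. A negative Z-score can be read as non-binding.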
# [2] = target: Fuc(a1-2)Gal(b1-4)GlcNAc(b1-3)[Fuc(a1-3)[Gal(b1-4)]GlcNAc(b1-6)]Gal(b1-4)Glc
# Method in brief: as §1
# [3] = target: Fuc(a1-2)Gal(b1-4)[Fuc(a1-3)]GlcNAc(b1-2)Man(a1-3)[Fuc(a1-2)Gal(b1-4)[Fuc(a1-3)]GlcNAc(b1-2)Man(a1-6)]Man(b1-4)GlcNAc(b1-4)[Fuc(a1-6)]GlcNAc
# Method in brief: as §1
# [4] = target: Fuc(a1-2)Gal(b1-4)[Fuc(a1-3)]GlcNAc(b1-3)GalNAc
# Method in brief: as §1
# Fuc(a1-2)[Gal(a1-3)]Gal = target: Fuc(a1-2)[Gal(a1-3)]Gal
# Method in brief: as §1
# [5] = target: Fuc(a1-2)[Gal(a1-3)]Gal(b1-3)GlcNAc
# Method in brief: as §1
# [6] = target: Fuc(a1-2)[Gal(a1-3)]Gal(b1-4)GlcNAc(b1-3)[Fuc(a1-2)[Gal(a1-3)]Gal(b1-4)GlcNAc(b1-6)]GalNAc
# Method in brief: as §1
# [7] = target: Fuc(a1-2)[GalNAc(a1-3)]Gal(b1-3)GlcNAc(b1-3)GalNAc
# Method in brief: as §1
# [8] = target: Fuc(a1-2)[GalNAc(a1-3)]Gal(b1-4)GlcNAc(b1-2)Man
# Method in brief: as §1
# [9] = target: Fuc(a1-2)[GalNAc(a1-3)]Gal(b1-4)[Fuc(a1-3)]GlcNAc(b1-3)GalNAc
# Method in brief: as §1
# [10] = target: Fuc(a1-3)[GalNAc(b1-4)]GlcNAc
# Method in brief: as §1
# Fuc(a1-4)GlcNAc = target: Fuc(a1-4)GlcNAc
# Method in brief: as §1
# Gal(a1-3)Gal = target: Gal(a1-3)Gal
# Method in brief: as §1
# Gal(a1-3)Gal(b1-3)GlcNAc = target: Gal(a1-3)Gal(b1-3)GlcNAc
# Method in brief: as §1
# [11] = target: Gal(a1-3)[Gal(a1-4)]Gal(b1-4)GlcNAc
# Method in brief: as §1
# Gal(b1-3)GalNAc = target: Gal(b1-3)GalNAc
# Method in brief: as §1
# [12] = target: Gal(b1-3)GlcNAc(b1-3)Gal(b1-4)GlcNAc
# Method in brief: as §1
# [13] = target: Gal(b1-4)GlcNAc(b1-2)[Gal(b1-4)GlcNAc(b1-6)]Man(a1-6)[GlcNAc(b1-4)][Gal(b1-4)GlcNAc(b1-2)Man(a1-3)]Man(b1-4)GlcNAc(b1-4)GlcNAc
# Method in brief: as §1
# [14] = target: Gal(b1-4)GlcNAc(b1-3)Gal(b1-4)GlcNAc(b1-3)Gal(b1-4)GlcNAc(b1-3)Gal(b1-4)GlcNAc(b1-2)[Gal(b1-4)GlcNAc(b1-3)Gal(b1-4)GlcNAc(b1-3)Gal(b1-4)GlcNAc(b1-3)Gal(b1-4)GlcNAc(b1-6)]Man(a1-6)[Gal(b1-4)GlcNAc(b1-3)Gal(b1-4)GlcNAc(b1-3)Gal(b1-4)GlcNAc(b1-3)Gal(b1-4)GlcNAc(b1-2)Man(a1-3)]Man(b1-4)GlcNAc(b1-4)[Fuc(a1-6)]GlcNAc
# Method in brief: as §1
# [15] = target: Gal(b1-4)GlcNAc(b1-3)Gal(b1-4)GlcNAc(b1-3)Gal(b1-4)GlcNAc(b1-3)Gal(b1-4)GlcNAc(b1-3)Gal(b1-4)GlcNAc(b1-3)Gal(b1-4)GlcNAc(b1-2)Man(a1-3)[Gal(b1-4)GlcNAc(b1-3)Gal(b1-4)GlcNAc(b1-3)Gal(b1-4)GlcNAc(b1-3)Gal(b1-4)GlcNAc(b1-3)Gal(b1-4)GlcNAc(b1-3)Gal(b1-4)GlcNAc(b1-2)Man(a1-6)]Man(b1-4)GlcNAc(b1-4)GlcNAc
# Method in brief: as §1
# [16] = target: Gal(b1-4)GlcNAc(b1-6)GalNAc
# Method in brief: as §1
# [17] = target: Gal(b1-4)GlcNAc(b1-6)[Gal(b1-3)]GalNAc
# Method in brief: as §1
# [18] = target: Gal3S(b1-3)[Fuc(a1-4)]GlcNAc
# Method in brief: as §1
# [19] = target: Gal3S(b1-4)[Fuc(a1-3)]Glc6S
# Method in brief: as §1
# [20] = target: GalNAc(b1-3)Gal(a1-4)Gal(b1-4)GlcNAc(b1-3)Gal(b1-4)Glc
# Method in brief: as §1
# [21] = target: GalNAc(b1-3)Gal(a1-6)Gal(b1-4)Glc
# Method in brief: as §1
# GalNAc(b1-3)GlcNAc = target: GalNAc(b1-3)GlcNAc
# Method in brief: as §1
# GalNAc(b1-4)GlcNAc = target: GalNAc(b1-4)GlcNAc
# Method in brief: as §1
# [22] = target: GlcNAc(b1-2)Gal(b1-3)GalNAc
# Method in brief: as §1
# [23] = target: GlcNAc(b1-2)[GlcNAc(b1-4)]Man(a1-3)[GlcNAc(b1-2)Man(a1-6)]Man(b1-4)GlcNAc(b1-4)GlcNAc
# Method in brief: as §1
# [24] = target: GlcNAc(b1-2)[GlcNAc(b1-4)]Man(a1-3)[GlcNAc(b1-4)][GlcNAc(b1-2)Man(a1-6)]Man(b1-4)GlcNAc(b1-4)GlcNAc
# Method in brief: as §1
# [25] = target: GlcNAc(b1-3)Gal(b1-4)GlcNAc(b1-3)Gal(b1-4)GlcNAc(b1-2)Man(a1-3)[GlcNAc(b1-3)Gal(b1-4)GlcNAc(b1-3)Gal(b1-4)GlcNAc(b1-2)Man(a1-6)]Man(b1-4)GlcNAc(b1-4)GlcNAc
# Method in brief: as §1
# [26] = target: GlcNAc(b1-4)Gal(b1-4)GlcNAc
# Method in brief: as §1
# [27] = target: Man(a1-3)[Man(a1-6)]Man(b1-4)GlcNAc(b1-4)[Fuc(a1-6)]GlcNAc
# Method in brief: as §1
# [28] = target: Neu5Ac(a2-3)Gal(b1-3)GlcNAc(b1-3)GalNAc
# Method in brief: as §1
# [29] = target: Neu5Ac(a2-3)Gal(b1-4)GlcNAc(b1-2)[Neu5Ac(a2-3)Gal(b1-4)GlcNAc(b1-6)]Man(a1-6)[Neu5Ac(a2-3)Gal(b1-4)GlcNAc(b1-2)Man(a1-3)]Man(b1-4)GlcNAc(b1-4)GlcNAc
# Method in brief: as §1
# [30] = target: Neu5Ac(a2-3)Gal(b1-4)GlcNAc(b1-3)Gal
# Method in brief: as §1
# [31] = target: Neu5Ac(a2-3)Gal(b1-4)GlcNAc(b1-3)[Neu5Ac(a2-3)Gal(b1-4)GlcNAc(b1-6)]GalNAc
# Method in brief: as §1
# [32] = target: Neu5Ac(a2-3)Gal(b1-4)[Fuc(a1-3)]GlcNAc(b1-3)GalNAc
# Method in brief: as §1
# [33] = target: Neu5Ac(a2-3)Gal(b1-4)[Fuc(a1-3)]GlcNAc(b1-6)[Neu5Ac(a2-3)Gal(b1-3)]GalNAc
# Method in brief: as §1
# [34] = target: Neu5Ac(a2-6)Gal(b1-4)GlcNAc(b1-3)Gal(b1-4)GlcNAc
# Method in brief: as §1
# [35] = target: Neu5Ac(a2-6)Gal(b1-4)GlcNAc(b1-3)Gal(b1-4)GlcNAc(b1-3)[Neu5Ac(a2-6)Gal(b1-4)GlcNAc(b1-3)Gal(b1-4)GlcNAc(b1-6)]GalNAc
# Method in brief: as §1
# [36] = target: Neu5Ac(a2-8)Neu5Ac(a2-3)[GalNAc(b1-4)]Gal(b1-4)Glc
# Method in brief: as §1
# [37] = target: Neu5Ac(a2-8)Neu5Ac(a2-8)Neu5Ac(a2-3)[Gal(b1-3)GalNAc(b1-4)]Gal(b1-4)Glc
# Method in brief: as §1
# [38] = target: Neu5Gc(a2-3)Gal(b1-4)[Fuc(a1-3)]GlcNAc
# Method in brief: as §1
binder,measurement,setting,value
B1,glycan array binding signal (z-score),[1],-0.051
same,glycan array binding signal (z-score),[2],0.166
same,glycan array binding signal (z-score),[3],0.395
same,glycan array binding signal (z-score),[4],4.6
same,glycan array binding signal (z-score),Fuc(a1-2)[Gal(a1-3)]Gal,0.984
same,glycan array binding signal (z-score),[5],-0.224
same,glycan array binding signal (z-score),[6],0.627
same,glycan array binding signal (z-score),[7],3.83
same,glycan array binding signal (z-score),[8],-0.179
same,glycan array binding signal (z-score),[9],6.82
same,glycan array binding signal (z-score),[10],1.18
same,glycan array binding signal (z-score),Fuc(a1-4)GlcNAc,1.12
same,glycan array binding signal (z-score),Gal(a1-3)Gal,0.612
same,glycan array binding signal (z-score),Gal(a1-3)Gal(b1-3)GlcNAc,7.36
same,glycan array binding signal (z-score),[11],6.01
same,glycan array binding signal (z-score),Gal(b1-3)GalNAc,0.106
same,glycan array binding signal (z-score),[12],-0.138
same,glycan array binding signal (z-score),[13],-1.03
same,glycan array binding signal (z-score),[14],-0.779
same,glycan array binding signal (z-score),[15],-0.887
same,glycan array binding signal (z-score),[16],1.23
same,glycan array binding signal (z-score),[17],-0.485
same,glycan array binding signal (z-score),[18],0.437
same,glycan array binding signal (z-score),[19],2.68
same,glycan array binding signal (z-score),[20],-0.632
same,glycan array binding signal (z-score),[21],-0.337
same,glycan array binding signal (z-score),GalNAc(b1-3)GlcNAc,0.645
same,glycan array binding signal (z-score),GalNAc(b1-4)GlcNAc,3.23
same,glycan array binding signal (z-score),[22],2.61
same,glycan array binding signal (z-score),[23],1.01
same,glycan array binding signal (z-score),[24],-0.932
same,glycan array binding signal (z-score),[25],1.14
same,glycan array binding signal (z-score),[26],2.53
same,glycan array binding signal (z-score),[27],-0.202
same,glycan array binding signal (z-score),[28],-0.553
same,glycan array binding signal (z-score),[29],-0.601
same,glycan array binding signal (z-score),[30],-0.951
same,glycan array binding signal (z-score),[31],-1.2
same,glycan array binding signal (z-score),[32],3.17
same,glycan array binding signal (z-score),[33],2.76
same,glycan array binding signal (z-score),[34],-0.877
same,glycan array binding signal (z-score),[35],-0.602
same,glycan array binding signal (z-score),[36],-0.388
same,glycan array binding signal (z-score),[37],0.125
same,glycan array binding signal (z-score),[38],-0.203
